This is part of a sample that, as a whole, favours compounds with a hit. Of some 83,000 tested, about 20% had one in any assay.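 Testing used 96-well plates and a 48-hour single-concentration exposure. Example: -40 means 40% of the starting cells died.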 Activity calls are given as the source filed them. Rule for the calls: active = growth percent below 10; inactive = the rest.
Columns and labels:
Assay in all cases: NCI-60 one-dose screen, 48 h (100 = growth as untreated, 0 = no growth, -100 = all killed)
Details in all cases: 10 µM unless noted
[1] = test system: SR leukemia
[2] = test system: RPMI-8226 leukemia
[3] = test system: OVCAR-5 ovarian
[4] = test system: OVCAR-4 ovarian
[5] = test system: SK-OV-3 ovarian
[6] = test system: IGROV1 ovarian
[7] = test system: OVCAR-3 ovarian
[8] = test system: HS 578T breast
[9] = test system: NCI/ADR-RES ovarian
[10] = test system: OVCAR-8 ovarian

Measured: growth

Cn1c(=O)c2[nH]c(CC(=O)O)nc2n(C)c1=O
inactive: [1] 99.3% | [2] 108% | [3] 106% | [4] 118% | [5] 106% | [6] 103% | [7] 108% | [8] 107% | [9] 102%

C[n+]1cc2cc3c(cc2c2ccccc21)OCO3
inactive: [1] 15.6% | [2] 40.3% | [3] 74% | [4] 52.3% | [5] 46% | [6] 84.1% | [7] 51.5% | [8] 42.1% | [9] 106%

CCCOCc1cn[nH]n1
inactive: [1] 99.2% | [2] 111% | [10] 102% | [4] 110% | [5] 109% | [6] 113% | [7] 108% | [8] 114% | [9] 106%

CNc1ccccc1C(=O)N/N=C/C=C/c1ccccc1
active: [1] 2.42% | [5] 7.51% | [7] -23.7% | [9] 3.92%
inactive: [2] 25.1% | [3] 47.1% | [4] 85.6% | [6] 23% | [8] 16.5%

CCN(CC)CCCC(C)NC(=S)N/N=C(\C)c1ccccn1 (stereo not given)
inactive: [1] 17.7% | [2] 58.9% | [10] 36.1% | [3] 55.1% | [5] 52.3% | [6] 32.3% | [7] 51% | [8] 92.6% | [9] 93.7%

Cc1cc(Cc2ccccc2)c(O)c(Cc2ccccc2)c1
inactive: [1] 91.3% | [2] 103% | [10] 91.1% | [3] 88.2% | [5] 102% | [6] 90.2% | [7] 101% | [8] 106% | [9] 82.6%

O=C(OCc1ccccc1)n1nnc2ccccc21
inactive: [1] 107% | [2] 109% | [10] 105% | [4] 92.3% | [6] 110% | [7] 106% | [8] 107% | [9] 111%

NC(=O)NCCO
inactive: [1] 96.2% | [2] 101% | [3] 106% | [4] 110% | [5] 110% | [6] 105% | [7] 106% | [8] 94.2% | [9] 97.7%

CCOC(=N)CC(=O)Nc1cccc(C)c1Cl
inactive: [1] 105% | [2] 107% | [10] 99.4% | [4] 106% | [5] 97.7% | [6] 104% | [7] 104% | [8] 105% | [9] 97.7%

CCCCCCCCCCCCCCCCOc1ccccc1NC(=O)CC(C)=O
inactive: [1] 107% | [2] 64% | [10] 113% | [3] 102% | [6] 88.4% | [7] 118% | [8] 118% | [9] 100%

Cc1nc(O)cc(=O)[nH]1
inactive: [1] 114% | [2] 114% | [3] 110% | [4] 114% | [5] 121% | [6] 106% | [7] 115% | [8] 91.4% | [9] 108%

COc1cc(C(=O)NC(=S)NCc2ccncc2)cc(OC)c1OC
inactive: [1] 74.2% | [2] 97.2% | [10] 103% | [3] 107% | [6] 107% | [7] 105% | [8] 106% | [9] 98.2%

Cc1c(Cl)cccc1NC(=S)NC(=O)c1ccccc1
inactive: [1] 88.4% | [2] 73.6% | [10] 92.2% | [3] 109% | [5] 95.2% | [6] 118% | [7] 103% | [8] 109% | [9] 104%

CC(C)(C)NCCC(O)c1cc(C(F)(F)F)nc2c(C(F)(F)F)cccc12 (stereo not given)
inactive: [1] 121% | [2] 95.7% | [10] 83.6% | [3] 77.8% | [5] 89.3% | [6] 71.7% | [7] 75.9% | [8] 65.5% | [9] 84.6%

COC1C(=O)CCC2(CO2)C1(O)C1(C)OC1CCC(C)C (stereo not given)
inactive: [1] 32.2% | [2] 77.4% | [3] 87.2% | [4] 89.7% | [5] 101% | [7] 95.1% | [8] 90.5% | [9] 86.8%
active: [6] -5.17%

Cc1ccccc1NC(=O)Oc1ccc(Cl)cc1C(=O)c1ccccc1
inactive: [1] 94.2% | [2] 85.6% | [3] 105% | [4] 102% | [5] 95.4% | [6] 101% | [7] 95.3% | [8] 84.3% | [9] 97%

O=C(O)c1ccc([N+](=O)[O-])cc1S(=O)(=O)O
inactive: [1] 110% | [2] 99.5% | [3] 106% | [4] 116% | [5] 103% | [6] 108% | [7] 99.4% | [8] 100% | [9] 104%

Cn1/c(=N\N=C\c2ccccc2OCCO)sc2ccccc21
inactive: [1] 89% | [2] 81% | [3] 104% | [4] 106% | [5] 104% | [6] 70.2% | [7] 95.2% | [8] 99.8% | [9] 109%

C=CCC(OC(C)=O)c1ccc(C(C)C)cc1 (stereo not given)
inactive: [1] 116% | [2] 108% | [3] 109% | [4] 113% | [5] 115% | [6] 123% | [7] 162% | [8] 109% | [9] 107%

CC(C)N1CC(=O)N2CSCC2C1=O (stereo not given)
inactive: [1] 114% | [2] 109% | [10] 106% | [4] 123% | [5] 116% | [6] 111% | [7] 104% | [8] 98.7% | [9] 109%

CC(C)N(C(=O)c1ccccc1)C(C)C
inactive: [1] 110% | [2] 105% | [3] 96.3% | [4] 109% | [5] 114% | [6] 116% | [7] 108% | [8] 108% | [9] 115%

Cc1ccc(C)c(CCO)c1
inactive: [1] 110% | [2] 138% | [10] 98.8% | [3] 97% | [6] 115% | [7] 101% | [8] 105% | [9] 102%

COc1cc2c(c(OC)c1OC)-c1ccc(SC)c(=O)cc1[C@@H](NC1OC(CO)C(O)C(O)C1O)CC2 (stereo not given in full)
active: [1] -22.4% | [5] 1.33% | [7] -15.5% | [9] 7.19%
inactive: [2] 19.7% | [3] 28.1% | [4] 68.3% | [6] 14.8% | [8] 28.5%

COC1(OC)C2(Cl)C(Cl)=C(Cl)C1(Cl)C1COCC12 (stereo not given)
inactive: [1] 89.9% | [2] 106% | [10] 93.9% | [4] 97.7% | [5] 96% | [6] 113% | [7] 110% | [8] 87.4% | [9] 110%

COc1cc(-c2ccc(NC(=O)CC(C)=O)c(OC)c2)ccc1NC(=O)CC(C)=O
inactive: [1] 93.7% | [2] 95.2% | [10] 94.8% | [3] 98.3% | [5] 101% | [6] 112% | [7] 110% | [8] 117% | [9] 95.2%

Nc1ncnc2c1ncn2C1OC(CO)C2OC21 (stereo not given)
inactive: [1] 112% | [2] 103% | [10] 98.7% | [4] 109% | [5] 105% | [6] 111% | [7] 106% | [8] 98.9% | [9] 110%

Source: PubChem BioAssay (NCI)
